What all share (assay): DAPPL (digital affinity profiling via proximity ligation, sequencing); 10 mM Tris-HCl pH 7.5, 50 mM NaCl, 1 mM DTT, 4% glycerol, room temperature, 30 min; GST-TFs on glutathione beads, 16-mer random dsDNA library, 0.1% formaldehyde crosslink after washing; high values mean tight binding
Details in all cases: protein: recombinant; tags: N-terminal GST; dsDNA, one strand shown

One experiment addresses T1, FLI1 (Homo sapiens, UniProt Q01543 1-452).
T1 sequence: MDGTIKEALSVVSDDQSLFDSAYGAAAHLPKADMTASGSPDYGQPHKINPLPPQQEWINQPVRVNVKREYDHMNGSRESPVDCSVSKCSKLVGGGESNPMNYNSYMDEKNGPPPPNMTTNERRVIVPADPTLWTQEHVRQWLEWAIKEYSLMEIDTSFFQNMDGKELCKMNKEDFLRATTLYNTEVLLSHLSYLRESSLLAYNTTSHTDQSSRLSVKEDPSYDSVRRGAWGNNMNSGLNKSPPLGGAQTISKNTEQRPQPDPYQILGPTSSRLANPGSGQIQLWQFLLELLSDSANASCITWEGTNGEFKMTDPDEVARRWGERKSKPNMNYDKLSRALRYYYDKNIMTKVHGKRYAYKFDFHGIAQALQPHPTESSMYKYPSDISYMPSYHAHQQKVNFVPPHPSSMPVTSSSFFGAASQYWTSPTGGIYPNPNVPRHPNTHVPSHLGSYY
In short, it runs like this:
(§1)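 Each value of binding signal is a hexamer's read frequency for a factor divided by the same hexamer's frequency in the tag-only sample. Barcoded, bead-captured GST fusions of human transcription factors made in yeast were pooled with that sample and incubated with 200 nmole of a random double-stranded 16-mer DNA library in Tris/NaCl/DTT/glycerol buffer at room temperature for 30 min. Washing, 0.1% formaldehyde crosslinking, proximity ligation, PCR and Illumina NextSeq500 sequencing followed.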

The target of the next experiment is T2, ELK1 (Homo sapiens, UniProt P19419 1-428).
T2 sequence: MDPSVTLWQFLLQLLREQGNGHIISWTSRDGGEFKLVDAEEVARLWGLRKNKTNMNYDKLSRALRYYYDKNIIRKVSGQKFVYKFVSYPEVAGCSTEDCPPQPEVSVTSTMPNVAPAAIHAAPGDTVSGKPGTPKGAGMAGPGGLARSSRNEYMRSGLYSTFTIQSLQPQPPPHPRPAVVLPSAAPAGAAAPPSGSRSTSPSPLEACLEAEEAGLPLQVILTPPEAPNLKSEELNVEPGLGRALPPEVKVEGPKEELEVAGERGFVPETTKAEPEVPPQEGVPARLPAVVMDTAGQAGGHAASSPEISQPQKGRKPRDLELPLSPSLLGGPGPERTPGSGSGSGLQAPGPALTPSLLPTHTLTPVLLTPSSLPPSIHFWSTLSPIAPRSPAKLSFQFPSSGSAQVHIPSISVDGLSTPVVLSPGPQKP
In short, it runs like this: as §1

Another experiment deals with ELF1 (Homo sapiens, UniProt P32519 1-619). In short, it runs like this: as §1
In another experiment the target is T3, ELK3 (Homo sapiens, UniProt P41970 1-407).
T3 sequence: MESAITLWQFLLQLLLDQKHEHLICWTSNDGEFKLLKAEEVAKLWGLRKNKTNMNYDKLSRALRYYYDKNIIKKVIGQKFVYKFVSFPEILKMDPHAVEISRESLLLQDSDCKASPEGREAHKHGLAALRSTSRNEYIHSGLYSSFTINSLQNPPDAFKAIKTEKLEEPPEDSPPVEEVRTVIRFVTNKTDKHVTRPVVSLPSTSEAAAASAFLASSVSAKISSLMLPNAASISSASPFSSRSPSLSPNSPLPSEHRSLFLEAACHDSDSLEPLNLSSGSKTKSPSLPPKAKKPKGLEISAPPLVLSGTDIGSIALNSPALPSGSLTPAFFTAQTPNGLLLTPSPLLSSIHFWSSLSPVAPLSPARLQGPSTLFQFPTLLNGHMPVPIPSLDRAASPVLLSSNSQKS
In short, it runs like this:
as §1

For the next experiment, the target named is T4, ELK4 (Homo sapiens, UniProt P28324-2 1-405).
T4 sequence: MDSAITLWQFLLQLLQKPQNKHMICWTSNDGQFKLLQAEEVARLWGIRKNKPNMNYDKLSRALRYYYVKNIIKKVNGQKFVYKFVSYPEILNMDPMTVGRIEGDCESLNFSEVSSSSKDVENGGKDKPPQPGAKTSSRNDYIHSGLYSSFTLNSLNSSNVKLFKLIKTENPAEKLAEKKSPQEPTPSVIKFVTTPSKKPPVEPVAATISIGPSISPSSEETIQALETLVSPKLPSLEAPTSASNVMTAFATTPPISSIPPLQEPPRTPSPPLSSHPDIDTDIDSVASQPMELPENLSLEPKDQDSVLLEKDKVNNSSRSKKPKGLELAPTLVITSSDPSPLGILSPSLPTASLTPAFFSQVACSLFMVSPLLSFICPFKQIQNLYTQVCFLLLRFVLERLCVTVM
The method, boiled down: as §1

The next experiment deals with T5, ETV2 (Homo sapiens, UniProt O00321 1-342).
T5 sequence: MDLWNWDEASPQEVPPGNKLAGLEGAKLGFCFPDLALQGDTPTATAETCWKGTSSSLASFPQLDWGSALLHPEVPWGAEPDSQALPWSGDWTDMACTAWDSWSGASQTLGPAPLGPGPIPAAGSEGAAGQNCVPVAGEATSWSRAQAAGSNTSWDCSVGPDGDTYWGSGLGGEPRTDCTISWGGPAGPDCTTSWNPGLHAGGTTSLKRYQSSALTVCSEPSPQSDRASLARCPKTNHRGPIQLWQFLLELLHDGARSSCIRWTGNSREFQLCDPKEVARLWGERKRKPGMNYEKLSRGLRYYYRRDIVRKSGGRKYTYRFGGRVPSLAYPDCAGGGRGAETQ
The method, boiled down: as §1

The next experiment addresses T6, ETV3L (Homo sapiens, UniProt Q6ZN32 1-361).
T6 sequence: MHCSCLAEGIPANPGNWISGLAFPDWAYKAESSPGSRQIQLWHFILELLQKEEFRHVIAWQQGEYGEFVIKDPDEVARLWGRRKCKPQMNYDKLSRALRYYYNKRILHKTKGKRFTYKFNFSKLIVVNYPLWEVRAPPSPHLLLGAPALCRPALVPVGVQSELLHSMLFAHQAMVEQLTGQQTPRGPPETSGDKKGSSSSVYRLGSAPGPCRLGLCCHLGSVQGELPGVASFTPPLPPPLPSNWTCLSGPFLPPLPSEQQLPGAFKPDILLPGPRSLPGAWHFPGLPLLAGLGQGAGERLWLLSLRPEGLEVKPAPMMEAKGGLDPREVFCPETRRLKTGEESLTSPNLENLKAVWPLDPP
In short, it runs like this:
as §1

Another experiment deals with T7, ETS2 (Homo sapiens, UniProt P15036 1-469).
T7 sequence: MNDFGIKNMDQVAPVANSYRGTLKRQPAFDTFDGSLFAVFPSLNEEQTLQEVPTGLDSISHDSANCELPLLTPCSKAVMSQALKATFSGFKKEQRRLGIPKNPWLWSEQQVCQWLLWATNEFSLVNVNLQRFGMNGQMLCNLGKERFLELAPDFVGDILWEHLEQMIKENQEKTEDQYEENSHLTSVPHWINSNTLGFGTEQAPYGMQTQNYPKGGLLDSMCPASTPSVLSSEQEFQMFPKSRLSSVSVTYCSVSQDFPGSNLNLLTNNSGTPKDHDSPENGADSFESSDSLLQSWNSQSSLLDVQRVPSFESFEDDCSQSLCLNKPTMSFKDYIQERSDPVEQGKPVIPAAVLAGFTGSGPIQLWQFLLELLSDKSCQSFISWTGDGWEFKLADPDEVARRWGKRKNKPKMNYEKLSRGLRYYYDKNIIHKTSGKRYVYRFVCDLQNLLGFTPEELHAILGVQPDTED
In short, it runs like this: as §1

The target in the next experiment is T8, ETV7 (Homo sapiens, UniProt Q9Y603 1-341).
T8 sequence: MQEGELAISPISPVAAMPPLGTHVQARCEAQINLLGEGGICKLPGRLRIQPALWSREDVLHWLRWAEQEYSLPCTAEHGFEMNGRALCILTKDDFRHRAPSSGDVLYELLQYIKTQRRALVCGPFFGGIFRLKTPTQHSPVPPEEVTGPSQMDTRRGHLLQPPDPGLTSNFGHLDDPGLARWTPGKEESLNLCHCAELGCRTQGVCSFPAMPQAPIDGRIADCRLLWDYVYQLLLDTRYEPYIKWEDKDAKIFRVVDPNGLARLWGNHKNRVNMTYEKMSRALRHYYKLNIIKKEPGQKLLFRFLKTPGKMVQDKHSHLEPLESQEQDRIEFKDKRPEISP
The method, boiled down: as §1

The target in a further experiment is T9, ETV3 (Homo sapiens, UniProt P41162-2 1-143).
T9 sequence: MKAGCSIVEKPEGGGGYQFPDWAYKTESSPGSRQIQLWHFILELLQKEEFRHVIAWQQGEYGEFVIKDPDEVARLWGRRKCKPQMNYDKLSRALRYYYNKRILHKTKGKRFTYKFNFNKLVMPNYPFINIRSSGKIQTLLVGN
The method, boiled down:
as §1

A further experiment concerns the target ETV6 (Homo sapiens, UniProt P41212 1-452). The method, boiled down:
as §1

ELF1, sequence (P32519 whole entry): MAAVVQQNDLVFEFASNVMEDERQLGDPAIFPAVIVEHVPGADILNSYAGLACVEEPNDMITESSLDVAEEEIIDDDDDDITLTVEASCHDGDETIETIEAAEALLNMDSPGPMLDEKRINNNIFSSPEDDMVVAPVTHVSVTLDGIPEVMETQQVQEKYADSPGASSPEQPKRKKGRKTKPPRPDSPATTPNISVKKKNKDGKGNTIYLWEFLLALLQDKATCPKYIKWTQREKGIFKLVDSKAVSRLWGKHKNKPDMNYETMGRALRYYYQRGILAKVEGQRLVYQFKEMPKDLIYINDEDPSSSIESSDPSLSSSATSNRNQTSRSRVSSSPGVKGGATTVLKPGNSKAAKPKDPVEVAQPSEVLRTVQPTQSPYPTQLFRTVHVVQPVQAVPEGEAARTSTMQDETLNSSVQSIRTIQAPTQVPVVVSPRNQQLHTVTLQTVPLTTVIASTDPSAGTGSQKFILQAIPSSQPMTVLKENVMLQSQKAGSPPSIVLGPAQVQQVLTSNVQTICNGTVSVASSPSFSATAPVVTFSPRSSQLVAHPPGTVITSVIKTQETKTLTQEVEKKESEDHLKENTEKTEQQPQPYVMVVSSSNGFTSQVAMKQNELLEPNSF
ETV6, sequence (P41212 whole entry): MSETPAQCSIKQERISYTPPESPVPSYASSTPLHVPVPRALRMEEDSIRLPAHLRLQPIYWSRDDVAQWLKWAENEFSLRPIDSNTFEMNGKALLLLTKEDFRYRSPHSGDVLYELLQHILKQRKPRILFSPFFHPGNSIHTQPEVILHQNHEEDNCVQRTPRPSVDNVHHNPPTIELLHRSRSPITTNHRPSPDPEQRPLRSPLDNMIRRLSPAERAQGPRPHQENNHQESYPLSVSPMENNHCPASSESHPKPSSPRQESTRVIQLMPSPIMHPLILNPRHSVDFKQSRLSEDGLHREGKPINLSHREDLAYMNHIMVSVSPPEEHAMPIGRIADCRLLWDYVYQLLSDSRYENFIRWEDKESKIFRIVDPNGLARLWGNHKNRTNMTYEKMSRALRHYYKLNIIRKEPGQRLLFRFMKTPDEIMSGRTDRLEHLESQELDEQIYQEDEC

With GACACT, the binding signal with FLI1 is 1.01 fold enrichment (6-mer frequency, TF over GST control); with ELK1 it was 1.02 fold enrichment (6-mer frequency, TF over GST control); with ELF1 it was 1.03 fold enrichment (6-mer frequency, TF over GST control); with ELK3, 1.06 fold enrichment (6-mer frequency, TF over GST control); with ELK4, 1.05 fold enrichment (6-mer frequency, TF over GST control); in the experiment with ETV2, 1.1 fold enrichment (6-mer frequency, TF over GST control). Also, the binding signal is 1.08 fold enrichment (6-mer frequency, TF over GST control) in the experiment with ETV3L; 1.05 fold enrichment (6-mer frequency, TF over GST control) with ETS2; 1.04 fold enrichment (6-mer frequency, TF over GST control) in the experiment with ETV7; 1.03 fold enrichment (6-mer frequency, TF over GST control) with ETV3; 1.13 fold enrichment (6-mer frequency, TF over GST control) with ETV6.
